Source: PubChem BioAssay
This is a sample that favours compounds with a hit; in the whole collection about 4.8% have one here.
HepG2 tox: HepG2 cytotoxicity, counter-screen for TGF-b inhibitors | AID 588856 | 410,000 tested, 0.76% active | HepG2 CAGA-GFP viability, ATP luminescence, 18 h | Potency, µM (series often up to 46.1 µM), without a hit: at the highest dose activity change, negative = cytotoxicity, most hits filed as cytotoxic; also: potency is read from the fitted curve at half-maximal effect
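HepG2 CAGA-GFP cells (1000/well, DMEM with 1% FBS) received compound, then TGF-beta at 500 pg/mL final, and were incubated 18 hours at 37 degrees C. Viability was read by CellTiter-Glo luminescence. Media-only wells were set as complete cell-killing and DMSO as no toxicity.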
D3 antag: antagonists of human D3 dopamine receptor; D3R cells, DiscoveRx beta-arrestin luminescence, antagonist mode; stronger effect = lower value; max response, negative = inhibition, %; 360,000 tested, 2.5% active; in the data active = max response below about -50%; inconclusive = no clear call, values can overlap the other calls; also: % is scaled to controls: 0 for no effect and ±100 for the full control effect
Target sequence (P35462 whole entry, looked up): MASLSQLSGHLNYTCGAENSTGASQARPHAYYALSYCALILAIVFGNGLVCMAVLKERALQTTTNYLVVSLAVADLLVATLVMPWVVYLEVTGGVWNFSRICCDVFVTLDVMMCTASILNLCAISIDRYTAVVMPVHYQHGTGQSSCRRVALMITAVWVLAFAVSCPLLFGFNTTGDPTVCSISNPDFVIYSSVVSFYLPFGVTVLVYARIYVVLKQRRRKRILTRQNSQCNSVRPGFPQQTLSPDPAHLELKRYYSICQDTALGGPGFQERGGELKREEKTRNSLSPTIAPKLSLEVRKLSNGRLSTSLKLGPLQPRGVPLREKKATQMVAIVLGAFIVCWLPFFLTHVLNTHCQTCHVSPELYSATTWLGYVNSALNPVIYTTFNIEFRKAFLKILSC
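Cells expressing the human receptor were seeded at 1500 cells/well, incubated overnight at 37 degrees C in 5% CO2, then exposed to library compounds with dopamine controls for 90 minutes at 37 degrees C before luminescent detection.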
ATXN2 expr inh: inhibitors of ATXN2 expression. HEK-293 ATXN2-luciferase reporter, luminescence, 24 h. Potency, µM (highest dose often 57 µM), for inactives: at the top dose activity change, negative = inhibition, hits mostly inhibitors. 360,000 tested, 0.72% active; also: potency is read from the fitted curve at half-maximal effect; % is scaled to controls: 0 for no effect and ±100 for the full control effect; nearly all actives have a fitted effect of over 55% in size
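qHTS (up to 57 uM final) was run with 24 h compound exposure of reporter cells at 37 °C. Each well was multiplexed: SteadyGlo luminescence measured ATXN2-luciferase expression after a fluorogenic Gly-Phe-AFC viability readout (25 uM final).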
D3 ag: activates the human D3 dopamine receptor. D3R DiscoveRx beta-arrestin cells, luminescence, 90 min. max activation, %. 410,000 tested, 0.58% active; in the data active = max activation above about 30%; also: 0% is about no effect
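Agonist mode: compounds and dopamine controls were applied to plated cells for 90 min at 37 degrees C after an overnight attachment at 1500 cells/well. Luminescent read-out followed 30 - 60 minutes at room temperature with DiscoveRx detection reagent.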
S2 tox: cell viability loss in ATXN counter-screen | S2 cells (HEK-293 line with an ATXN2-luciferase reporter) viability, CellTiter-Fluor protease fluorescence, 24 h | Potency, µM (doses to about 56.7 µM), usual class: cytotoxic | 400,000 tested, 0.49% active; also: potency is read from the fitted curve at half-maximal effect; nearly all actives have a fitted effect of over 40% in size
TGFb SMAD3 inh: blocks TGF-b signaling | HepG2 CAGA-GFP TGF-b/SMAD3 reporter, GFP fluorescence, 18 h; TGF-beta stimulated, 500 pg/mL final | 410,000 tested, 1.2% active | Potency, µM (top dose mostly 46.1 µM), inactives show at the highest dose activity, negative = inhibition, usual class: inhibitors; also: potency is read from the fitted curve at half-maximal effect; % is scaled to controls: 0 for no effect and ±100 for the full control effect; nearly all actives have a fitted effect of over 65% in size
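First, reporter cells (HEPG2 CAGA-GFP) rested 2 h at 37 degrees C. Next, compounds were pinned in and TGF-beta added to 500 pg/mL final. After 18 h, GFP was imaged per cell and summed per well.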
* marks the source's active call; other numbers are inactive results; i = inactive; ? = inconclusive; nt = not tested or not shown; ! = not confirmed by another sample. Unless noted, calls follow the shape of the dose curve; as a rule, active = well fitted curve in the direction sought with a large enough effect; inconclusive = small, poorly fitted or top-dose-only effect, or another doubt; inactive = no such curve, though single readings can be large; an effect the other way counts as inactive or inconclusive.

SMILES	HepG2 tox	D3 antag	ATXN2 expr inh	D3 ag	S2 tox	TGFb SMAD3 inh
Cc1ccc(-n2cc(CCCCCCCCC(=O)O)nn2)cc1	-3%	2	1%	30*	i	?
CCOc1ccccc1N(CC)C(=O)c1cc2c(=O)[nH]c3ccc(C)cc3c2s1	2%	nt	9%	2	i	1%
Cc1ccc(S(=O)(=O)c2cn(C)c3cc(N4CCCC(C)C4)c(F)cc3c2=O)c(C)c1 (configuration not stated)	5%	nt	nt	-6	nt	2%
CCCCNCCCOc1cccc(Cl)c1	-19%	-80*	-18%	-34	i	18%
CN1CCN(c2ccnc(N(C)CCCCCCN)n2)CC1	-33%	nt	nt	nt	nt	1%
Oc1ccc(Cl)cc1CNCc1ccc(Cl)cc1	-24%	?	2%	-27	i	-12%
O=S(=O)(c1ccccc1)c1nnn2c1nc(NCc1ccccc1)c1cc(Cl)ccc12	4%	nt	8%	2	i	12%
O=C(Nc1ccc(OC(F)F)cc1)c1nc(SCc2ccccc2F)ncc1Cl	-11%	nt	nt	nt	nt	-1%
COCCCNC(=O)c1cc2c(=O)n3cccc(C)c3nc2s1	1%	-3	8%	32*!	i	0%
Cc1cccc(OCCCn2c(CCNC(=O)C3CCCCC3)nc3ccccc32)c1	-70%	nt	nt	-18	nt	22µM*
COc1ccccc1-n1c(-c2ccccc2)c[n+]2c1CCc1ccccc1-2	-21%	11	6.7µM*!	-4	?	13µM*
Cc1ccc2c(c1)NC(=O)C(CC(=O)Nc1ccc(CN3CCC(C)CC3)cc1)O2 (configuration not stated)	-37%	-61*	-6%	-9	i	-11%
CCn1c(Cl)c(C=O)s/c1=N\S(=O)(=O)c1ccccc1	8.9µM*	-122*	13µM*	-24	14µM*	3.5µM*
O=C(Cn1c(=O)n(Cc2ccc3c(c2)OCO3)c(=O)c2ccc(C(=O)NC3CCCCC3)cc21)Nc1ccccc1F	-6%	nt	nt	-14	nt	-6%
CCc1cccc(-n2c(C)nc3c(cnn3-c3ccc(C)c(C)c3)c2=O)c1	-35%	nt	-16%	6	i	?
COc1cc2nc(-c3cc(F)ccc3O)nc(N[C@@H]3CNC[C@@H]3C(C)(C)O)c2cc1OC	nt	nt	22µM*	nt	nt	nt
O=C(NCC(c1ccco1)N1CCCC1)c1cc2ccccc2s1 (configuration not stated)	-28%	-59*	9%	-19	i	-6%
O/N=C/c1ccc(-c2cc(Cl)ccc2Cl)o1	46%	9	-8%	1	?	17%
CC(=O)N1CN(C2CCS(=O)(=O)C2)Cc2c1sc1c2CCCC1 (configuration not stated)	1%	-56*	-3%	9	i	1%
Cc1ccc(CN=Cc2[nH]c3ccc(Br)c(Cl)c3c2O)cc1	18µM*	-101*	-21%	-26	i	-7%
Cc1cccc(CN2CCC(C(=O)Nc3ccc(Oc4cccnc4)cc3)CC2)c1	11µM*	?	-4%	-27	i	?
CCCCn1nnnc1C1(C)CCC(=O)N1CCCn1ccnc1 (configuration not stated)	nt	-106*	-30%	-13	?	nt
O=C(NCCN1CCC(n2c(=O)[nH]c3ccccc32)CC1)c1cccc2c1-c1ccccc1C2=O	nt	0	6%	-14	i	nt
Cc1ccc(C(c2nnnn2C(C)(C)C)N2CCN(C3CCCC3)CC2)cc1 (configuration not stated)	4%	-92*	-5%	-16	i	-21%
